Measurements from PubChem BioAssay (NCI).
Compounds without any hit were thinned out: in the full panel of roughly 83,000, 20% have a hit.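 Percent growth is the endpoint: 0 to 100 indicates growth inhibition (40 means 60% inhibition), 0 means no net growth, and negative values indicate cell death.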 Calls of active or inactive are those of the source. How the source made its calls: active means growth percent below 10; inactive means the rest.

System: HL-60(TB) leukemia
Test: NCI-60 one-dose screen, 48 h (100 = growth as untreated, 0 = no growth, -100 = all killed)
Conditions: 10 µM unless noted

| Structure (SMILES) | growth |
| --- | --- |
| CC1(C)N=C(N)N=C(N)N1c1ccc(CCCCc2ccccc2)c(Cl)c1 | -25.5% (active) |
| COc1cc(C2C(C(=O)OCc3ccccc3)=C(C)NC(C)=C2C(=O)OCc2ccccc2)cc(OC)c1OC | 5.01% (active) |
| O=C(CSC(=S)N1CCCCC1)Nc1ccccc1 | 100% (inactive) |
| COc1ccc(-c2nnc3n(C)c(=O)c4ccccc4n23)cc1O | -22% (active) |
| O=C(Nc1ccccc1C(=O)N/N=C(\c1ccccc1)c1ccccn1)c1ccccc1 | -24.1% (active) |
| CC(C)(N)CO[C@H]1C[C@H]2CC[C@@]1(C)C2(C)C | 111% (inactive) |
| Cn1ncc(Cl)c1-c1cc(C(=O)N[C@H](CN)Cc2cccc(F)c2)sc1Cl | 12.2% (inactive) |
| Cc1ccc2nc(NC(=O)CSc3nc(Cl)c(C#N)c(-c4ccccc4)n3)sc2c1 | 94.9% (inactive) |
| COC(=O)C1=NNC(=S)N(c2cc(C)[nH]n2)C(=O)C1 | 100% (inactive) |
| Cc1ccc2nc(Cl)c(Cn3nnnc3SCc3ccccc3)cc2c1 | 97.4% (inactive) |
| COC(=O)c1ccc2c(c1)nc(-c1ccc(Cl)cc1)n2-c1cc(C(C)(C)C)[nH]n1 | 14.9% (inactive) |
| Cc1cc(C)c(-c2cc(O)c(-c3c(C)cc(C)cc3C)cc2O)c(C)c1 | -24.4% (active) |
| O=S(=O)(NCCCNc1cc(-c2cn(-c3ccccc3)nc2-c2cccc(O)c2)ccn1)c1cccc2ccccc12 | 17.1% (inactive) |
| CC(=O)CSC(C)=O | 102% (inactive) |
| COc1ccc(C2NC(=O)c3cc4c(cc3N2)OCO4)cc1 (stereo not given) | -42% (active) |
| Cc1[nH]c(-c2ccc3cc[nH]c3c2)c2c1C(=O)CCCC2 | 20.5% (inactive) |
| COc1ccc(-c2nn(-c3cccc(Cl)c3)cc2-c2cc(-c3cccs3)[nH]c(=S)n2)cc1 | 46.4% (inactive) |
| C=CC(=O)N1CCN(c2cccc(Oc3nccc(Nc4nnc(-c5ccc(Br)cc5)s4)n3)c2)CC1 | 51.1% (inactive) |
| O=[N+]([O-])c1c(F)cccc1Nc1cccc(F)c1 | 100% (inactive) |
| O=C1c2nsnc2C(=O)c2c(F)c(F)c(F)c(F)c21 | -41.9% (active) |
| CCCCCCCCCCCC[n+]1c(C)cc(N)c2ccccc21 | -44.4% (active) |
| CCn1cc(C(=O)O)c(=O)c2cc(F)c(N3CCNCC3)cc21 | 96.9% (inactive) |
| Fc1ccc(NCCS)cc1 | 100% (inactive) |
| O=S1(=O)N(Cc2ccccc2)[C@@H](Cc2ccccc2)[C@H](O)[C@H](O)[C@H](Cc2ccccc2)N1Cc1ccccc1 | -4.17% (active) |
| COC1=CC(c2ccc[nH]2)=N/C1=C\c1[nH]c(C)c(CC(=O)OCc2ccccc2)c1C | -29.2% (active) |
